Laboratory results as given in the supplement of paper PMC11628255, “Interference of metal ions on the bioluminescent signal of firefly, Renilla, and NanoLuc luciferases in high-throughput screening assays” (Frontiers in Chemistry, 2024).
± gives the standard deviation of the averaged measurements.

Tested on: NanoLuc luciferase (NLuc)
Assay: residual bioluminescent signal relative to negative (DMSO) control; higher = less interference (more residual luciferase signal)
Protocol: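 Purified luciferase (FLuc 10 nM + 10 uM D-luciferin; NLuc 10 pM + 10 uM furimazine; RLuc 50 pM + 2 uM coelenterazine) in 384-well plates; metal salt pre-incubated with enzyme 10 min at RT, substrate added and luminescence read after 10 min. Signal normalised to plate DMSO negative control (% N_VALUE = x/mean neg *100); triplicate wells at 0.01, 1 and 5 mM salt.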

[1] = metal salt concentration 0.01 mM, HEPES conditions (100 mM HEPES, 0.1% BSA, pH 7.5)
[2] = metal salt concentration 0.01 mM, screening conditions (PBS, 0.1% BSA, pH 7.4)
[3] = metal salt concentration 1 mM, HEPES conditions (100 mM HEPES, 0.1% BSA, pH 7.5)
[4] = metal salt concentration 1 mM, screening conditions (PBS, 0.1% BSA, pH 7.4)
[5] = metal salt concentration 5 mM, HEPES conditions (100 mM HEPES, 0.1% BSA, pH 7.5)
[6] = metal salt concentration 5 mM, screening conditions (PBS, 0.1% BSA, pH 7.4)

SMILES | residual bioluminescent signal [1] [%] | residual bioluminescent signal [2] [%] | residual bioluminescent signal [3] [%] | residual bioluminescent signal [4] [%] | residual bioluminescent signal [5] [%] | residual bioluminescent signal [6] [%]
O=[N+]([O-])[O-].O=[N+]([O-])[O-].[Ca+2] [calcium nitrate] | 97.1 ± 2.3 | 96.46 ± 0.94 | 102 ± 5.5 | 97.6 ± 4.1 | 109 ± 3.1 | 92.6 ± 4.6
O=[N+]([O-])[O-].[K+] [potassium nitrate] | 95.2 ± 2.4 | 104 ± 1.6 | 90.9 ± 1.1 | 94.9 ± 3.4 | 101 ± 2 | 101 ± 4.7
O=[N+]([O-])[O-].O=[N+]([O-])[O-].[Cd+2] [cadmium nitrate] | 93.8 ± 1.4 | 98.2 ± 1.1 | 74.64 ± 0.51 | 62.1 ± 7.8 | 84.1 ± 2.6 | 22.1 ± 1.6
O=[N+]([O-])[O-].O=[N+]([O-])[O-].[Ni+2] [nickel(II) nitrate] | 89 ± 2 | 94.5 ± 3.8 | 87.6 ± 4.2 | 91.4 ± 1.8 | 89.9 ± 2.2 | 78.1 ± 3.4
O=[N+]([O-])[O-].[Li+] [lithium nitrate] | 93.22 ± 0.49 | 96.7 ± 1 | 97 ± 3.4 | 95.4 ± 4.8 | 102 ± 3.7 | 97.1 ± 3.3
O=[N+]([O-])[O-].O=[N+]([O-])[O-].O=[N+]([O-])[O-].[Ga+3] [gallium(III) nitrate] | 96.1 ± 2.9 | 99.5 ± 2.3 | 70.9 ± 6.9 | 83 ± 7.1 | 8.8 ± 1.5 | 0.649 ± 0.57
[Cl][Sn][Cl] [tin(II) chloride] | 95.8 ± 2.9 | 97 ± 5.1 | 90.1 ± 5 | 84.2 ± 6.6 | 87.3 ± 5 | 0.413 ± 0.39
O=[N+]([O-])[O-].[Ag+] [silver nitrate] | – | 28 ± 4.6 | – | 1.98 ± 0.46 | – | 2.05 ± 0.58
